Compound activity deposited in PubChem by National Center for Advancing Translational Sciences (NCATS).
An excerpt weighted towards active compounds, which were near 21% of everything screened.
CHX counter: counter-screen hit for Shiga toxin inhibitors, cycloheximide | AID 2314 | cell reporter, cycloheximide protein synthesis inhibition counterscreen | max response, % | 300,000 tested, 12% active; in the data active = max response mostly above about 13%, no sharp cut-off; inactive = mostly below about 14%; also: read at 38.3 µM for the half of the compounds with a filed dose
Pf growth 48h: inhibits P. falciparum growth in the first generation, 48 h; P. falciparum luciferase growth in erythrocytes, 48 h; AID 504832; Potency, µM (doses to about 28.7 µM), hits mostly inhibitors; 310,000 tested, 5.9% active; active = well fitted inhibition curve with a large enough effect; inconclusive = small, poorly fitted or top-dose-only effect, or another doubt; inactive = no such curve, though single readings can be large or run the other way
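Parasite viability was followed by luminescence of a genomically integrated firefly luciferase. Cultures held 0.1% parasitemia at 2% hematocrit (final), incubated under 5% CO2 at 37 C.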
SARS PLpro yeast: inhibitors of SARS-CoV papain-like protease in yeast. S. cerevisiae expressing SARS-CoV PLpro, growth rescue. Potency, µM (doses to about 32.9 µM), usual class: activators. 330,000 tested, 0.19% active. AID 485353; also: nearly all actives have a fitted effect of over 55% in size
Shiga toxin inh: blocks Shiga toxin action in Vero cells. Vero cells, Shiga toxin protein synthesis inhibition reporter. inhibition, % at 38.7 µM. 290,000 tested, 9.2% active. AID 2315; in the data active = inhibition mostly above about 28%, no sharp cut-off; inactive = mostly below about 43%
NS1 function inh: inhibitors of influenza NS1 protein function; Potency, µM (titrated, usually from 46.1 µM); 270,000 tested, 0.4% active; also: actives are rising curves; nearly all actives have a fitted effect of over 50% in size
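S. cerevisiae expressing influenza A NS1, grown in glucose, washed, then diluted 1:100 into pH 6.0 -URA galactose medium with 23 nl compound. Growth recovery read as OD600; NS1-free strain serves as control.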
Pf growth 96h: P. falciparum growth inhibition at 96 hour, primary screen for plastid delayed-death inhibitors; P. falciparum luciferase reporter growth, 96 h; Potency, µM (doses to about 28.7 µM), actives largely listed as inhibitors; 320,000 tested, 6.9% active; AID 504834; active = well fitted inhibition curve with a large enough effect; inconclusive = small, poorly fitted or top-dose-only effect, or another doubt; inactive = no such curve, though single readings can be large or run the other way
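P. falciparum expressing integrated firefly luciferase, in erythrocytes at 2% hematocrit, 0.05% parasitemia, incubated with compounds 96 h at 37 C, 5% CO2. Growth inhibition read as loss of luminescence; two-generation exposure targets delayed-death apicoplast inhibitors.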
A number is an active result; 0 = inactive; ? = inconclusive; - = no result shown; + = active, no number. Unless noted, calls follow the shape of the full dose curve.

SMILES	CHX counter	Pf growth 48h	SARS PLpro yeast	Shiga toxin inh	NS1 function inh	Pf growth 96h
O=C(Nc1ccc2ccccc2c1)c1cnccn1	29	0	0	85	0	0
C=CCN(CC=C)S(=O)(=O)c1ccc2nc(NC(=O)C3CCCO3)sc2c1 (stereo not drawn)	0	0	0	0	0	?
C/C(=N\Nc1cc(C)nc(-c2ccccc2O)n1)c1ccccc1	31	0	0	0	0	?
C/C(=N\NC(=O)c1nnn(-c2nonc2N)c1-c1ccc(Cl)c(Cl)c1)c1ccncc1	0	0	0	0	0	?
COc1ccc(CCOC(=O)c2cccc(NC(C)=O)c2)cc1	36.2	0	0	52.1	0	0
CN(Cc1cccs1)C(=O)c1ccc(S(=O)(=O)NCc2ccco2)cc1	27	0	0	0	0	?
O=C(CN1C(=O)COc2ccccc21)Nc1ccccc1F	0	0	0	0	0	0
CC(O)/C=C/C1OC(=O)CC1Nc1ccc(C=O)cc1 (stereo not drawn)	0	0	0	0	0	7.4µM
COc1ccc(CCNC2=C(Cl)C(=O)N(CCc3ccccc3)C2=O)cc1OC	0	-	0	0	0	?
CC(CCN1CCN(c2ccc(F)cc2)CC1)c1ccccc1 (stereo not drawn)	0	0	0	0	0	0
COc1ccccc1N=NC1=C(O)CC(C)(C)CC1=O	22.8	0	0	+	0	0
O=[N+]([O-])c1cc(Br)c(OCc2nnc(-c3ccccc3)o2)c(Br)c1	0	?	0	0	-	0
CCc1nc2oc3ccc(C)cc3c(=O)c2cc1C(=O)OC	24	0	0	30	0	0
O=C(Nc1ccc2c(c1)oc1ccccc12)N1CCOCC1	52.3	-	0	83.7	0	0
Clc1ccc(OCCN2CCOCC2)cc1	0	?	0	0	0	0
CNC(=S)NNC(=O)c1oc2nc(-c3ccccc3)cc(C)c2c1N	0	0	0	0	0	0
COc1cccc(C=Nc2ccccc2C#N)c1O	0	0	0	0	0	0
Cc1cccc(OCCCC(=O)N2CCCc3ccccc32)c1C	28	-	0	0	0	?
COC(=O)c1cc(C(C)=O)c(C)[nH]c1=O	0	0	0	0	0	5.2µM
COc1ccc2nc(NC(=O)C3COc4ccccc4O3)sc2c1 (stereo not drawn)	29.8	-	0	77.1	0	0
CC(C)CC1NC(=O)N(CC(=O)N2c3ccccc3NC(=O)C2(C)C)C1=O (stereo not drawn)	0	0	0	0	0	0
c1cncc(CNc2cccc(-c3nc4ccccc4[nH]3)c2)c1	54.1	0	0	+	0	0
O=C(Nc1ccccc1)n1ccc(-c2ccc(-n3ccnc3)cc2)n1	42.6	0	0	40.4	-	0
CCc1nnc(NC(=O)CCN2C(=O)C3CCCCC3C2=O)s1 (stereo not drawn)	0	0	0	0	0	0
CN(C(=O)CCc1nc2ccccc2s1)c1ccccc1	21	0	0	0	0	0
SMILES	CHX counter	Pf growth 48h	SARS PLpro yeast	Shiga toxin inh	NS1 function inh	Pf growth 96h
CN(CC(=O)Nc1cccc2ccccc12)c1ccc(S(=O)(=O)N2CCOCC2)cn1	0	0	0	0	0	-
Cc1nc(N)sc1C(=O)N/N=C/c1ccco1	0	0	0	0	0	0
O=C(Nc1ccc(F)cc1)c1ccc(C(=O)N2CCOCC2)cc1	-	0	0	-	-	0
COc1ccc(NC(=O)COc2cccc(-n3cnnn3)c2)cc1	0	0	0	0	0	10µM
COc1ccc(NC(C)C(=O)Nc2ccc(C(C)(C)C)cc2)cc1Cl (stereo not drawn)	20	?	0	0	0	-
O=C(CCS(=O)(=O)c1ccccc1)NCCS(=O)(=O)c1ccccc1	0	0	0	0	-	0
Cc1cc(C)nc(NS(=O)(=O)c2ccc(NC(=O)CN3C(=O)C4CC=CCC4C3=O)cc2)n1 (stereo not drawn)	0	?	0	0	-	0
Cc1ccc(/C=N/n2c(C3CCCCC3)n[nH]c2=S)s1	0	?	0	0	0	2.1µM
